Shown are actives, neighbours in structure and some others; about 2.4% of the full set was active somewhere.
STAT3 inh-1 = IL-6 driven STAT3 reporter inhibitors, primary screen, U3A cells, luciferase, luminescence, MLSCN library; AID 862, 2007; 0.89% of 190,000 active; inhibition, % at 5.5 µM; IL-6 STAT3-luciferase reporter; host cell line lacks STAT1;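 active = inhibition above the mean inhibition across all screened compounds plus 3 SD, cut at about 44% in these data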
HSP90 refold inh = HSP90 inhibitors, primary screen, cell lysate, luminescence; AID 1789, 2009; Heat shock protein HSP 90 (rabbit reticulocyte lysate; luciferase refolding); inhibition, % at 5.6 µM; 0.91% of 290,000 active; Rabbit reticulocyte lysate, luciferase refolding luminescence, 3 h;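 active = inhibition above the screen-wide mean plus 3 SD, computed separately per campaign, cut at about 16% in these data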;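 also: inhibitors lower the luminescence because luciferase stays unfolded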
C8 TRAIL sens = viability loss with TRAIL in NB7+C8 cells, primary screen, TRAIL sensitizer project, cell-based, ATPlite luminescence | inhibition (viability loss, TRAIL sensitization), % at 10 µM | 1% of 360,000 active | AID 624354, 2012;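 active = compounds causing at least 50% loss of cell viability in the single-dose screen, relative to plate controls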
PPC-1+TRAIL kill = compounds killing PPC-1 cancer cells with TRAIL present, primary screen, TRAIL potentiator project, ATPLite luminescence, uHTS | PPC-1 cells + TRAIL, ATPLite viability luminescence | cell killing (% activity), % at 4 µM or 5 µM | 0.41% of 220,000 active | AID 1443, 2008;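 active = cell killing above 50% in the first pass at 4 µM, then a duplicate retest at 5 µM averaging 50% or more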
STAT1 blocker = STAT1 signaling inhibitors, primary screen, cell-based, HTS, luciferase reporter; inhibition, % at 5.5 µM; AID 920, 2007; NIH 3T3 STAT1-luciferase reporter, IFN-gamma, luminescence; 0.35% of 200,000 active;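 active = inhibition above a set limit, the mean inhibition across all tested compounds plus 3 SD, cut at about 34% in these data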
HSF1 inh = HSF1 inhibitors in luciferase reporter cells, primary screen, cell-based, NIH3T3, luminescence; NIH3T3-HGL HSE-luciferase, MG132-induced, luminescence 8 h; stronger effect = lower value; activity change, negative = inhibition, % at 7.5 µM (by protocol); 0.77% of 300,000 active; AID 2098, 2009;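 active = more than half of replicate wells show activity change below -50%, luminescence cut by over half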;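 also: luciferase reports HSF-1 transcriptional activity via heat shock element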
STAT3 inh-2 = STAT3 reporter inhibitors, retest of hits, confirmation, U3A cells, luciferase, luminescence; shares compounds with STAT3 inh-1; IL-6 STAT3 luciferase reporter; cell line lacks STAT1; inhibition, % at 5.7 µM; 45% of 1,200 active; AID 1265, 2008;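 active = inhibition above the hit cutoff computed for the primary STAT3 screen, cut at about 44% in these data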
NFkB inh 2 = NF-kB reporter inhibitors in human cells, confirmation, counter-screen for STAT3 inhibitor project, cell-based, HEK293T, luciferase, TNF-alpha stimulus; shares compounds with STAT3 inh-1; TNF-alpha induced; inhibition, % at 5.7 µM; 36% of 1,200 active;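 active = inhibition above the mean of solvent-only control wells plus 3 SD, cutoff set per campaign, cut at about 13% in these data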
STAT1 inh STAT3c = STAT1 reporter inhibitors, IFN-gamma induced, confirmation, counter-screen for STAT3 inhibitor project, cell-based, NIH 3T3, luciferase luminescence; inhibition, % at 5.7 µM; 27% of 1,200 active; AID 1317, 2008; NIH 3T3 STAT1-luciferase reporter; shares compounds with STAT3 inh-1;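 active = inhibition above the mean plus 3 SD of solvent-only control wells, limit set per screening run, cut at about 16% in these data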
Hits are given with their value; i = inactive; nt = not tested or not shown.

SMILES	STAT3 inh-1	HSP90 refold inh	C8 TRAIL sens	PPC-1+TRAIL kill	STAT1 blocker	HSF1 inh	STAT3 inh-2	NFkB inh 2	STAT1 inh STAT3c
O=C(NCc1cccnc1)c1ccc(-c2cc3ccccc3oc2=O)cc1	45.5	i	i	i	i	i	i	i	i
O=C(Oc1cccc(Nc2ncnc3ccccc23)c1)c1ccccc1Cl	54	i	i	i	i	i	48	i	i
Cn1c(CN2CCCCC2)nc2cc(NC(=O)c3cccc(Br)c3)ccc21	63	i	i	i	i	i	51	i	i
CC(C)NC(=O)C1(C)CCN1C(=O)c1ccccc1 (stereo not given)	nt	nt	i	nt	nt	nt	nt	nt	nt
O=C(NCc1ccc(F)cc1)C1CCCN(S(=O)(=O)c2cccc3nsnc23)C1 (stereo not given)	i	i	i	i	i	i	nt	nt	nt
COc1ccc(CN(C)Cc2nc(Cc3cccc(F)c3)no2)c2cccnc12	61.2	i	i	i	i	i	62.2	18.8	26.2
CC(=O)Nc1ccc(NC(=S)NC(=O)C2CC2)cc1	nt	i	i	nt	nt	i	nt	nt	nt
c1ccc(OCCCCn2cnc3ccccc32)cc1	43.5	i	i	i	i	i	i	i	i
COC(=O)c1ccccc1NC(=O)c1cc(C2CC2)on1	i	i	i	i	i	i	nt	nt	nt
Cc1nn(Cc2ccc(Cl)cc2Cl)c(C)c1NC(=O)C1C2CCC(O2)C1C(=O)O (stereo not given)	47	i	i	i	i	i	i	i	i
COc1ccc(Cl)cc1NC(=O)c1cc(-c2ccccc2O)n[nH]1	i	i	i	i	i	i	nt	nt	nt
CN(C)S(=O)(=O)c1ccc(C(=O)Nc2nc(-c3cc4ccccc4o3)cs2)cc1	52.9	i	i	i	i	i	75.8	20.2	16.3
Cc1ccc(NC(=O)c2ccc(CN3CCc4ccccc4C3)cc2)cc1	71	i	i	i	i	i	67	18	i
O=C(NCc1ccccc1)c1nc(S(=O)(=O)Cc2ccccc2)ncc1Cl	nt	i	i	nt	nt	i	nt	nt	nt
COc1ccccc1C(=O)N/C(=C/c1ccc(Br)cc1)C(=O)N1CCOCC1	nt	nt	i	nt	nt	nt	nt	nt	nt
COc1ccc2cc(-c3cc(C(=O)OCC(=O)NC4CCS(=O)(=O)C4)c4ccccc4n3)ccc2c1 (stereo not given)	62	i	92	95	i	i	i	i	i
COc1ccc(C(=O)N2CCN(c3ccc([N+](=O)[O-])c(NCCc4ccc(OC)c(OC)c4)c3)CC2)cc1	70	i	i	i	i	i	87	42	29
CC(=O)Nc1ccc(SCC(=O)c2cc(C)n(-c3ccccc3F)c2C)cc1	54	i	i	i	i	-68	i	i	i
COc1ccc(CCNc2cc(N3CCN(C(=O)c4ccccc4F)CC3)ccc2[N+](=O)[O-])cc1OC	69	i	52	i	i	i	84	37	19
Cc1cc(C(=O)OCC(=O)Nc2cccc(S(=O)(=O)N(C)C)c2)c2ccccc2n1	47	i	i	i	i	i	i	i	i
O=[N+]([O-])c1ccc(N/N=C/c2c[nH]c3ccccc23)cc1	48	i	i	i	i	i	i	i	i
CCOC(=O)C1CCCN(S(=O)(=O)c2ccc(S(=O)(=O)N(CC)CC)cc2)C1 (stereo not given)	78	i	i	i	i	i	83	34	27
C=CCNc1nc2c(c(=O)n(C)c(=O)n2C)n1CCCCCC	54	i	i	i	i	nt	64	15	30
CNC(=O)COC(=O)c1c2c(nc3ccccc13)CCC2	nt	i	i	i	nt	i	nt	nt	nt
Cc1ccc(-n2ncc3c(SCc4cccnc4)ncnc32)c(C)c1	75.0	i	i	i	i	i	67.9	i	i
SMILES	STAT3 inh-1	HSP90 refold inh	C8 TRAIL sens	PPC-1+TRAIL kill	STAT1 blocker	HSF1 inh	STAT3 inh-2	NFkB inh 2	STAT1 inh STAT3c
Cc1ccccc1-n1c(-c2cccnc2)n[nH]c1=S	i	i	i	i	i	i	nt	nt	nt
CCCOc1ccc(Cn2cnc3ccccc32)cc1	47.6	i	i	i	i	nt	i	i	i
O=c1cc(-c2ccc(Cl)c(Cl)c2)[nH][nH]1	i	i	i	i	i	i	nt	nt	nt
O=C(CSc1nnc(Cn2nnc3ccccc32)o1)N(Cc1ccc(Cl)cc1)c1ccccc1	53	i	i	i	i	i	45	13	19
OCCC1CN(C2CCSCC2)CCN1C1CCCC1 (stereo not given)	i	i	i	i	i	i	nt	nt	nt
O=C(Nc1cccnc1)c1ccc(CN2CCc3ccccc3C2)cc1	47	i	i	i	i	i	i	i	i
Cc1cc(OCC(=O)Nc2ccncc2)ccc1Br	57	i	i	i	i	i	52	i	i
COc1ccccc1C(=O)NCCC(=O)NCC(C)(C)N1CCOCC1	nt	i	i	nt	nt	i	nt	nt	nt
Cc1cccc(NC(=O)c2cccnc2)c1	i	i	i	i	i	i	nt	nt	nt
O=C(Nc1ccccc1)c1ccc(CN2CCc3ccccc3C2)cc1	52	i	i	nt	i	i	64	i	i
O=C(Nc1ccccc1F)c1ccc(CN2CCc3ccccc3C2)cc1	nt	i	i	nt	nt	i	nt	nt	nt
CC1(C(=O)Nc2ccc3c(c2)OCCO3)CN(S(C)(=O)=O)CC(=O)N1CC(F)(F)F (stereo not given)	nt	nt	i	nt	nt	nt	nt	nt	nt
FC(F)(F)c1cnc(-c2cnc(-c3ccccn3)nc2)c(Cl)c1	47.7	i	i	i	i	i	i	i	i
Cc1nc(NC(=O)/C=C/c2ccco2)sc1C	44.9	i	i	i	i	i	i	i	i
COc1ccccc1-c1oc2ccccc2c1C#CC1(O)CCCCC1	nt	nt	i	nt	nt	nt	nt	nt	nt
COc1ccccc1N1CCN(C(=O)CSc2nnc3n2C(C)(C)Cc2ccccc2-3)CC1	57	i	i	i	i	nt	53	14	19
COc1ccc(CCNc2ncnc3sccc23)cc1OC	89	i	i	i	i	i	89	40	31
CC(C)(C)c1ccc(C(=O)N2CCCCCC2=O)cc1	45	i	i	i	i	i	64	35	30
COc1ccc(N2C(=O)CC(NCCNc3ccc([N+](=O)[O-])cn3)C2=O)cc1 (stereo not given)	i	i	i	i	i	i	nt	nt	nt
